# Test results: publication PMC7826789 (International Journal of Molecular Sciences, 2021)
compound,measurement,setting,value
COc1cc(-c2cncc(-c3cnn(C4CCNCC4)c3)c2)cc(OC)c1OC [K05908],Kinases covered,TGFBR1,TGFBR1
Cc1ccc(-c2cc(-c3c[nH]nc3-c3ccccn3)ccn2)cc1 [GW684088],Kinases covered,TGFBR1,TGFBR1
CCn1cc(-c2ccnc3[nH]c(-c4cccc(CN(C)C)c4)cc23)c(-c2ccc(NC(=O)N(C)C)cc2)n1 [GSK1070916],Kinases covered,TIE2,TIE2
CCS(=O)(=O)c1ccc(OC)c(Nc2ncc(-c3cccc(OC)c3)o2)c1 [GW580509X],Kinases covered,TNK1,TNK1
COc1cc(N2CCN(C)CC2)ccc1Nc1ncc2c(n1)N(C)c1ccccc1C(=O)N2 [XMD8-87],Kinases covered,TNK2,TNK2
CNS(=O)(=O)c1ccc(N(C)C)c(Nc2ncnc3cc(OC)c(OC)cc23)c1 [GSK114],Kinases covered,TNNI3K,TNNI3K
same,Kinases covered,ZAK,ZAK
CC(=O)c1c(C)c2cnc(Nc3ccc(N4CCNCC4)cn3)nc2n(C2CCCC2)c1=O [PFE-PKIS 32],Kinases covered,TTK,TTK
CCS(=O)(=O)c1ccc(OC)c(Nc2ncc(-c3cccc(F)c3)o2)c1 [GW621970X],Kinases covered,YES,YES
CCCS(=O)(=O)Nc1ccc(F)c(-n2cc(-c3cncc(OC)c3)nn2)c1F [BI00865461],Kinases covered,ZAK,ZAK
NC(=O)c1cccnc1COc1cc(-c2ccc(N3CCOCC3)nc2)cc2ncccc12 [BI01125081],Kinases covered,ZAP70,ZAP70
O=C1Nc2ccc(I)cc2C1=Cc1cc(Br)c(O)c(Br)c1 [GW305074X],Kinases covered,cRAF,cRAF
CCn1c(-c2nonc2N)nc2cncc(CNC3CCNCC3)c21 [SB-747651A],Kinases covered,p70S6K,p70S6K
